Experimental data reported in PubChem BioAssay (Tox21).
Inconclusive results are not listed. The source made the active and inactive calls. Unless noted, the call rests on the fitted dose curve; in most records, active means well fitted curve in the direction sought with a large enough effect in the repeat runs; inconclusive means weak or mixed curves; inactive means no such curve, though single readings can be large; an effect the other way counts as inactive or inconclusive.

Key:
[1] = qHTS assay to identify small molecule agonists of the peroxisome proliferator-activated receptor delta (PPARd) signaling pathway - cell viability counter screen (AID 743211); further: nearly all actives have a fitted effect of over 55% in size
Outline: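 HEK293H PPARd-bla, 3000 cells/well; 5 h preincubation 37C/5% CO2; cpd in DMSO, 17 h 37C; B/G FRET substrate 2 h RT; CellTiter-Glo 30 min RT, luminescence.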

[2] = target: Peroxisome proliferator-activated receptor delta (Homo sapiens) (UniProt Q03181); test: qHTS assay to identify small molecule agonists of the peroxisome proliferator-activated receptor delta (PPARd) signaling pathway (AID 743212; calls by dose curve)
Chain of Peroxisome proliferator-activated receptor delta (Homo sapiens) (Q03181 whole entry, looked up): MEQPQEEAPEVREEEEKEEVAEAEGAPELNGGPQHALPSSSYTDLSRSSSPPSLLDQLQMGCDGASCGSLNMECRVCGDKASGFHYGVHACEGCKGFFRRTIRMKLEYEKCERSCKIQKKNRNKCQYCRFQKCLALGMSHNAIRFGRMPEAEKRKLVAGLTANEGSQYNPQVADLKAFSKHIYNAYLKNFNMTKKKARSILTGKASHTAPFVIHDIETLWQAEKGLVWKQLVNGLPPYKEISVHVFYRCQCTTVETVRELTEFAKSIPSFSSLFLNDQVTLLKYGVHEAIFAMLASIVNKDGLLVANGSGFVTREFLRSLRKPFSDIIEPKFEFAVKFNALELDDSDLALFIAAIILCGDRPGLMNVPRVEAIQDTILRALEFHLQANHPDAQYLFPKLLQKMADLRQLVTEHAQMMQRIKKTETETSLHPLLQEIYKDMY
Outline: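 Beta-lactamase reporter read by fluorescence (LiveBLAzer B/G FRET, 2 h, room temperature). Test agents, in DMSO, incubated at 37 C with PPARd-bla HEK293H cells.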

[3] = qHTS assay to identify small molecule antagonists of the peroxisome proliferator-activated receptor delta (PPARd) signaling pathway - cell viability counter screen (AID 743213); further: nearly all actives have a fitted effect of over 50% in size
Outline: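 Luminescence from CellTiter-Glo, added after the bla read and incubated 30 min at room temperature, gives viability of HEK293H PPARd-bla cells exposed to compounds for 17 h at 37 C with 300 nM L165041.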

[4] = target: Peroxisome proliferator-activated receptor delta (Homo sapiens) (UniProt Q03181); test: qHTS assay to identify small molecule antagonists of the peroxisome proliferator-activated receptor delta (PPARd) signaling pathway (AID 743215; active means well fitted inhibition curve with a large enough effect in the signal ratio in the repeat runs, not every such curve was filed as active; the % refers to the signal ratio;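 further: cells stimulated with agonist L165041 at 300 nM final during compound exposure; series mostly up to about 62 µM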)
Outline: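 HEK293H GeneBLAzer PPARd UAS-bla reporter cells; cpd + L165041 300 nM final, 17 h 37 C; LiveBLAzer B/G FRET substrate 2 h RT; fluorescence intensity read-out. Antagonist mode.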

[5] = qHTS assay to identify small molecule agonists of the farnesoid-X-receptor (FXR) signaling pathway - cell viability counter screen (AID 743218); further: nearly all actives have a fitted effect of over 45% in size
Outline: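 Luminescence from CellTiter-Glo, read after 30 min at RT, reports viability of GeneBLAzer FXR-UAS-bla HEK 293T cells treated 16 h with compounds in the wells used for the beta-lactamase reporter.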

[6] = qHTS assay to identify small molecule antagonists of the farnesoid-X-receptor (FXR) signaling pathway - cell viability counter screen (AID 743221; active means well fitted cell-killing curve with a large enough effect in the repeat runs, not every such curve was filed as active; further: nearly all actives have a fitted effect of over 50% in size)
Outline: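 Luminescence from CellTiter-Glo measures cytotoxicity in GeneBLAzer FXR-UAS-bla HEK 293T cells. Cells were exposed to compounds with 50 uM chenodeoxycholic acid (final) for 16 h at 37 C, in wells also used for the reporter readout.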

[7] = target: Vitamin D3 receptor (Homo sapiens) (UniProt P11473); test: qHTS assay to identify small molecule agonists of the vitamin D receptor (VDR) signaling pathway (AID 743222; calls by dose curve)
Chain of Vitamin D3 receptor (Homo sapiens) (P11473 whole entry, looked up): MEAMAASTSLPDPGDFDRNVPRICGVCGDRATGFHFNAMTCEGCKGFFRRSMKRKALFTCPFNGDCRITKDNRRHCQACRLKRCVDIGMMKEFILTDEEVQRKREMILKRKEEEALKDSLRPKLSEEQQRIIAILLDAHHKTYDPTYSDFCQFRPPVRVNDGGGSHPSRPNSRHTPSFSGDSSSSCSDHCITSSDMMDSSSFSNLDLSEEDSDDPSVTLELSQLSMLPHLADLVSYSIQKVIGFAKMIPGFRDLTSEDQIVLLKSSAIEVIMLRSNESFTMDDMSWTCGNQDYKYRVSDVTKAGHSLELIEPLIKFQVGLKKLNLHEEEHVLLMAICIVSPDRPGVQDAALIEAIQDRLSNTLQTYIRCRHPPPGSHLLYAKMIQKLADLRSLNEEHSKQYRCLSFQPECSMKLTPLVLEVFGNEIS
Outline: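 Beta-lactamase reporter readout (LiveBLAzer B/G FRET, 2 h RT) in VDR-bla cells after 16 h compound treatment at 37C, 5% CO2; cells pre-incubated 4 h before pin transfer of DMSO solutions.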

[8] = target: Vitamin D3 receptor (Homo sapiens) (UniProt P11473); test: qHTS assay to identify small molecule antagonists of the vitamin D receptor (VDR) signaling pathway (AID 743223; active means well fitted inhibition curve with a large enough effect in the signal ratio in the repeat runs, not every such curve was filed as active; the % refers to the signal ratio)
Outline: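 Antagonist mode uses 1alpha,25-dihydroxyvitamin D3 at 3 nM final as stimulus. VDR-bla cells receive compounds in DMSO, incubate 16 h at 37C, then a beta-lactamase FRET substrate for 2 h at room temperature before fluorescence measurement.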

[9] = target: Bile acid receptor (Homo sapiens) (UniProt Q96RI1); test: qHTS assay to identify small molecule antagonists of the farnesoid-X-receptor (FXR) signaling pathway (AID 743217; active means well fitted inhibition curve with a large enough effect in the signal ratio in the repeat runs, not every such curve was filed as active; the % refers to the signal ratio)
Chain of Bile acid receptor (Homo sapiens) (Q96RI1 whole entry, looked up): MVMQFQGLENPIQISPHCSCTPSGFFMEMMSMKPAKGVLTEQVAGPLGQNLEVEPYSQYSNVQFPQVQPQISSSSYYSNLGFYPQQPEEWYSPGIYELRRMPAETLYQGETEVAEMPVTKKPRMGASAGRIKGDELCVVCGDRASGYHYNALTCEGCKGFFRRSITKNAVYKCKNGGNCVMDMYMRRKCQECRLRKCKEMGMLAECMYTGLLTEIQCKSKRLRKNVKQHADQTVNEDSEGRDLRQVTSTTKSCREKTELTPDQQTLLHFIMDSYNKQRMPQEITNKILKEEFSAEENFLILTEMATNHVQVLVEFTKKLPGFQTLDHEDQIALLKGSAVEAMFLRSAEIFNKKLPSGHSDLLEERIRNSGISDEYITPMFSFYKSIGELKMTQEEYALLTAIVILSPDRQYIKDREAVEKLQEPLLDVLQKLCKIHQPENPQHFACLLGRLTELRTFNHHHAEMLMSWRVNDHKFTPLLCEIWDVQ
Outline: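 Read-out: beta-lactamase FRET fluorescence (LiveBLAzer B/G substrate, 2 h, room temperature) in GeneBLAzer FXR-UAS-bla HEK 293T cells. Compounds were co-dosed with 50 uM chenodeoxycholic acid (final) and incubated 16 h at 37 °C.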

[10] = target: Bile acid receptor (Homo sapiens) (UniProt Q96RI1); test: qHTS assay to identify small molecule agonists of the farnesoid-X-receptor (FXR) signaling pathway (AID 743220; active means well fitted activation curve with a large enough effect in the signal ratio in the repeat runs, not every such curve was filed as active; the % refers to the signal ratio)
Outline: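 FXR-UAS-bla HEK 293T cells carrying a UAS-driven beta-lactamase reporter were plated for 5 h at 37C/5% CO2, then exposed to DMSO-dissolved Tox21 10K compounds for 16 h at 37C. A LiveBLAzer B/G FRET substrate was loaded for 2 h at room temperature before fluorescence reading.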

Measured: Potency

C=CCCC
not listed: [9] | [10]
inactive: all other assays above

CCOc1ccc(NC(C)=O)cc1N
not listed: [6] | [9] | [10]
inactive: all other assays above

OCCOc1cccc(OCCO)c1
not listed: [8] | [9] | [10]
inactive: all other assays above

CCC(C(=O)O)c1ccc(N2Cc3ccccc3C2=O)cc1 (stereo not drawn)
not listed: [6] | [9] | [10]
inactive: all other assays above

O=c1[nH]nc(-c2ccc([N+](=O)[O-])o2)o1
not listed: [9] | [10]
inactive: all other assays above

CCCc1nc(C)c2c(=O)[nH]c(-c3cc(S(=O)(=O)N4CCN(CC)CC4)ccc3OCC)nn12
not listed: [9] | [10]
inactive: all other assays above

O=[N+]([O-])c1ccccc1CCO
not listed: [9] | [10]
inactive: all other assays above

Nc1ccc(C(=O)Oc2ccccc2)c(O)c1
not listed: [4]
inactive: all other assays above

CO[C@@H]1COCC[C@@H]1N[C@@H]1CC[C@@](C(=O)N2CCc3ncc(C(F)(F)F)cc3C2)(C(C)C)C1
not listed: [9] | [10]
inactive: all other assays above

CCCCCCCCCCCCSC#N
not listed: [9] | [10]
inactive: all other assays above

CC(C)(C)N
not listed: [9] | [10]
inactive: all other assays above

CC[C@H](NC(C)C)[C@H](O)c1ccc(O)c2[nH]c(=O)ccc12
not listed: [7] | [9] | [10]
inactive: all other assays above

C/C=C1\[C@H]2C=C(C)C[C@]1(N)c1ccc(=O)[nH]c1C2
not listed: [4] | [7] | [8]
inactive: all other assays above

CCC(=O)O[C@@H]1C[C@H]2CC[C@]1(C)C2(C)C
inactive: [1] | [2] | [3] | [4] | [6] | [7]

Cc1nc(C)c(C)nc1C
not listed: [6] | [9] | [10]
inactive: all other assays above

Cc1ccc2ccccc2c1[N+](=O)[O-]
not listed: [9] | [10]
inactive: all other assays above

COC(=O)/C=C/C(C)=C\C=C\C(C)=C\C=C\C=C(C)\C=C\C=C(C)\C=C\C(=O)O
not listed: [4]
inactive: all other assays above

Nc1ccc(-c2ccc(F)cc2)cc1
not listed: [4] | [5] | [8]
inactive: all other assays above

OCCCO
not listed: [6] | [9] | [10]
inactive: all other assays above

O=C(c1ccc(Cl)cc1)c1ccc(Cl)cc1
not listed: [6] | [9] | [10]
inactive: all other assays above

CCCCCC1CCC(=O)O1 (stereo not drawn)
not listed: [4]
inactive: all other assays above

c1ccc(CCNc2nc(-c3ccccc3)cs2)cc1
not listed: [9] | [10]
inactive: all other assays above

CC(C)NC(=O)c1ccccc1N
not listed: [4] | [10]
inactive: all other assays above

COc1ccc(C(=O)c2ccc(C)cc2)c(O)c1
inactive: [1] | [2] | [4] | [6] | [8]

COC(=O)Cc1cccc2ccccc12
inactive: [1] | [2] | [3] | [5] | [7] | [8]

CNc1ccccc1
inactive: [1] | [2] | [3] | [5] | [7] | [8]

CC(C)CCCCCCCOC(=O)c1ccc(C(=O)OCCCCCCCC(C)C)c(C(=O)OCCCCCCCC(C)C)c1
inactive: [1] | [2] | [3] | [5] | [7]

CC(C)=CCC[C@H](C)CCO
inactive: [1] | [2] | [3] | [5]

CCCC(=O)OCCC(C)C
not listed: [3] | [8] | [10]
inactive: all other assays above

O=C(O)c1ccc(O)c(O)c1
inactive: [1] | [2] | [4] | [5] | [6]

O=[N+]([O-])c1ccc(Cl)cc1Cl
inactive: [1] | [2] | [3] | [5] | [6]

O=C(OCCN1CCOCC1)c1cccnc1Nc1cccc(C(F)(F)F)c1
not listed: [4] | [9] | [10]
inactive: all other assays above

Cc1cc(C)c(C)c(O)c1
inactive: [1] | [2] | [4] | [5] | [7] | [8]

CCN(CC)CC(=O)OCC(=O)[C@@]1(O)CC[C@H]2[C@@H]3CCC4=CC(=O)CC[C@]4(C)[C@H]3[C@@H](O)C[C@@]21C
inactive: [1] | [2] | [3] | [5] | [6] | [7]

COc1cccc([C@H](O)C2CCN(CCc3ccc(F)cc3)CC2)c1OC
not listed: [3] | [8]
inactive: all other assays above

CC(Cc1ccccc1)(NC(=O)CN)c1ccccc1 (stereo not drawn)
not listed: [3] | [9]
inactive: all other assays above

FC1(F)C(F)(F)C(F)(F)C2(F)C(F)(C1(F)F)C(F)(F)C(F)(F)C1(F)C(F)(F)C(F)(F)C(F)(F)C(F)(F)C12F (stereo not drawn)
inactive: [1] | [2] | [3] | [5] | [6] | [7]

COc1ccc(/C(C)=C/C(=O)O)c(OC)c1
not listed: [4] | [9] | [10]
inactive: all other assays above

CCOCCn1c(N2CCCN(C)CC2)nc2ccccc21
inactive: [1] | [2] | [3] | [6] | [7] | [8]

O=S(=O)(O)c1cc(Cl)c(Cl)cc1Cl
inactive: [1] | [2] | [3] | [5] | [6] | [7]

C/C(=C(\CCO)SS/C(CCO)=C(\C)N(C=O)Cc1cnc(C)nc1N)N(C=O)Cc1cnc(C)nc1N
not listed: [4] | [9] | [10]
inactive: all other assays above

Clc1cc(Cl)c2c(c1)N=C1CCCCCN1C2
not listed: [3] | [10]
inactive: all other assays above

CCC[Si](OC)(OC)OC
not listed: [3] | [6]
inactive: all other assays above

CCC(C)C1N=C(C)C(C)S1 (stereo not drawn)
inactive: [1] | [2] | [3] | [5] | [6]

FC(F)(Cl)C(F)(Cl)Cl
inactive: [1] | [2] | [3] | [6] | [7] | [8]

Nc1ccc(F)cc1F
not listed: [4] | [9] | [10]
inactive: all other assays above

C1CCN(CN2CCCCC2)CC1
not listed: [4] | [9] | [10]
inactive: all other assays above

Cc1ccc2c(Cl)cc(Cl)c(O)c2n1
inactive: [1] | [2] | [3] | [7] | [8]

Cc1ccc(S(=O)(=O)NC(=O)NC2CCCC2)cc1
not listed: [4] | [9] | [10]
inactive: all other assays above

CCCc1ccc(OC)cc1
inactive: [1] | [2] | [4] | [5] | [6] | [7]

N#CCCCC(C#N)CCC#N (stereo not drawn)
inactive: [1] | [2] | [3] | [5] | [6]

CC(C)(C(=O)O)c1ccc(C(O)CCCN2CCC(C(O)(c3ccccc3)c3ccccc3)CC2)cc1 (stereo not drawn)
inactive: [1] | [2] | [3] | [5] | [6] | [7]

O=C(Cl)c1ccc(F)c(Cl)c1
not listed: [4] | [9] | [10]
inactive: all other assays above

CCCOC(C)=O
inactive: [1] | [2] | [4] | [5] | [6]

CC(C(=O)O)c1ccc2c(c1)Cc1cccnc1O2 (stereo not drawn)
not listed: [4] | [9] | [10]
inactive: all other assays above

Cc1ccc(Cl)c(OCC(O)CNC(C)(C)C)c1 (stereo not drawn)
not listed: [3] | [9] | [10]
inactive: all other assays above

Cc1c(Cl)cccc1[N+](=O)[O-]
not listed: [3] | [4] | [8]
inactive: all other assays above

CCCCCCCCCCCC(=O)OCC
not listed: [4] | [9] | [10]
inactive: all other assays above

CC(COc1ccccc1)NC(C)C(O)c1ccc(O)cc1 (stereo not drawn)
not listed: [3] | [8] | [9]
inactive: all other assays above

CC1(C)CC(=O)CC(C)(C)N1
inactive: [1] | [2] | [4] | [5] | [6] | [7]

O=C(Cl)c1cc(Cl)cc(Cl)c1
not listed: [4] | [9] | [10]
inactive: all other assays above

O=C(Nc1ccccc1)c1cc([N+](=O)[O-])ccc1Cl
inactive: [1] | [2] | [3] | [5] | [6]

C=CC(C)CCC=C(C)C (stereo not drawn)
inactive: [1] | [2] | [5] | [6] | [7] | [8]

CCCC(=O)OCc1ccccc1
not listed: [2] | [8] | [10]
inactive: all other assays above

CCOc1ccc2c(c1)C(C)CC(C)(C)N2 (stereo not drawn)
not listed: [2]
inactive: all other assays above
